These results are taken from ChEMBL document CHEMBL3433997, “St. Jude Leishmania screening dataset” (2016).

Holding throughout (assay type): functional
For assay [1], the target named is Solute carrier family 2, facilitated glucose transporter member 1 (Homo sapiens) (UniProt P11166). Nature of the assay: ST_JUDE_LEISH: Cytotoxicity at 2uM final concentration against transgenic Leishmania Mexicana promastigotes LmGLUT1 that are glucose transport deficient and complemented with the human glucose transporter GLUT1. Activity is measured by DNA content using SYBR green in vitro.
Solute carrier family 2, facilitated glucose transporter member 1 (Homo sapiens), sequence (P11166 whole entry): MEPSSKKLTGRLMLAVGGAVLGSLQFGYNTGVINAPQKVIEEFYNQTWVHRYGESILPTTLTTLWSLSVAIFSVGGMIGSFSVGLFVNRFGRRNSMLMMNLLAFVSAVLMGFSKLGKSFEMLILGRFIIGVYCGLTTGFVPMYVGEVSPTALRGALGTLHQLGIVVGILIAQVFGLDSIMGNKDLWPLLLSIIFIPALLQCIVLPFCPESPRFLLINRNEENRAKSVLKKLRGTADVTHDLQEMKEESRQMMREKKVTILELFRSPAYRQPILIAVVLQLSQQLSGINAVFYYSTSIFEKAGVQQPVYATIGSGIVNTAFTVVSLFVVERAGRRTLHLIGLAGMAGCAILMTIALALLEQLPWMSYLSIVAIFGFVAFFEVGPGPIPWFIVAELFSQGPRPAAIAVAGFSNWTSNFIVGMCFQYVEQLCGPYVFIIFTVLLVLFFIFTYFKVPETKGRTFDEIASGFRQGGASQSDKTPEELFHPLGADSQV

Assay [2] concerns the target Hexose transporter 1 (Plasmodium falciparum) (UniProt O97467). The experiment in a line: ST_JUDE_LEISH: Cytotoxicity at 2uM final concentration against transgenic Leishmania Mexicana promastigotes LmPfHT that are glucose transport deficient and complemented with the Plasmodium falciparum hexose transporter. Activity is measured by DNA content using SYBR green in vitro.

Assay [3] concerns the target Glucose transporter (Leishmania mexicana) (UniProt O61059). Nature of the assay: ST_JUDE_LEISH: Cytotoxicity at 2uM final concentration against transgenic Leishmania Mexicana promastigotes LmGT2 that are glucose transport deficient and complemented with the L. Mexicana glucose transporter 2. Activity is measured by DNA content using SYBR green in vitro.

The term inhibition denotes the change of the read-out against control, counted positive when it falls. Consider `CN(C)c1ccc(-c2csc(C(=O)NCC3CCN(CCC(C)(C)C)C3)c2)cc1` (stereo not drawn), for which the inhibition in assay [1] is -0.84%; in assay [2], -0.06%; in assay [3] it was 0.06%.
With `CC(C)COc1ccc(Cl)cc1Cc1ccc(-c2nc3ccc(Cl)cc3[nH]2)o1`, the inhibition in assay [1] was -1.56%; in assay [2], 2.55%; in assay [3], 1.16%.
In the case of `Cc1ccc(F)cc1S(=O)(=O)NCC(C)c1ccc(NC(=O)Nc2cccc(F)c2)cc1` (stereo not drawn), the inhibition in assay [1] is 0.16%; in assay [2], 1.6%; in assay [3], -0.29%.
As to `N#Cc1ccc(OCCN(Cc2ccccc2C(F)(F)F)c2ccc(C#N)c(C(F)(F)F)c2)cc1`, the inhibition is 10.1% in assay [1], 9.42% in assay [2] and 8.53% in assay [3].
As for `Cc1nc2nc(N)nc(N)c2c(C)c1Cc1ccc(C#N)cc1`, the inhibition in assay [1] was 0.34%; in assay [2], 4.37%; in assay [3], -0.44%.
Take `c1ccc2c(CNCCCN3CCN(CCCNCc4c5ccccc5cc5ccccc45)CC3)c3ccccc3cc2c1`: the inhibition in assay [1] was found to be 10.3%; in assay [2], 4%; in assay [3], 0.34%.
On the same counts, the results for `CN=C(NC)c1cccc(NC(=O)C=Cc2ccc(C=CC(=O)Nc3cccc(C(=NC)NC)c3)cc2)c1` are 0.52%, 2.48% and -0.11%.
`Nc1c(Cl)cc(C(O)CNCCCCCCOCCc2ccc(CO)s2)cc1Cl` (stereo not drawn): the values for the inhibition in assay [1], in assay [2] and in assay [3] were 2.77%, 1.49% and 2.21%, respectively.
`Oc1ccc2ncnc(Nc3ccc(OCc4cccc(F)c4)c(Cl)c3)c2c1`: the inhibition was -2.81% in assay [1], -0.64% in assay [2] and -1.78% in assay [3].
As to `COc1c(C2CCN(CCCCNC(=O)c3ccc(-c4ccc(C#N)cc4)cc3)CC2)cc(Cl)c2c1CCCC2`, the inhibition is 1.68% in assay [1], 2.86% in assay [2] and 0.77% in assay [3].
On to `Cc1cccc2c3c([nH]c12)C1(CCN(Cc2ccccc2)CC1)NC(C(=O)NCc1ccccc1)C3` (stereo not drawn), for which the inhibition in assay [1] is 0.05%; in assay [2], -0.76%; in assay [3] it was 0.87%.
For the compound `COc1cccc(Nc2nc(Nc3cccc(C#N)c3)cc(C(F)(F)F)n2)c1`, the inhibition in assay [1] is 6.5%; in assay [2], 6.64%; in assay [3], 6.05%.
Turning to `CN(C)CCCOc1ccc(CN2CC[C@H](NC(=O)c3ccc(Cl)c(Cl)c3)C2)cc1Br`, the inhibition in assay [1] turned out to be 3.8%; in assay [2], 0.94%; in assay [3], 0.53%.
As to `Cc1nc2nc(N)nc(N)c2c(C)c1Cc1ccc(N)cc1`, the inhibition in assay [1] came to 3.4%; in assay [2], 8.1%; in assay [3] it was 1.88%.
For the compound `CCN(CC)CCCCNc1cc(-c2[nH]c(-c3c(Cl)cccc3Cl)nc2-c2ccc3cc(OC)ccc3c2)ccn1`, the figures for the inhibition in assay [1], in assay [2] and in assay [3] were 0.05%, -1.62% and -0.83%, respectively.
Taken in the same sequence, the figures for `O=S(=O)(c1ccc(OCc2ccc(Cl)cc2)cc1)c1cc2c(c(-c3ccc(F)cc3)c1)CCN(CC1CC1)CC2` were 2.2%, 0.41% and -0.48%.
On to `NC1=NC(c2ccccc2)(c2ccccc2)C(=O)N1CC1CCC1`, for which the inhibition in assay [1] turned out to be 0.06%; in assay [2], 2.21%; in assay [3], 0.31%.
Turning to `O=C(c1ccc(-c2ccc(-c3nc4cc(F)ccc4[nH]3)cc2)cc1)N1CCCCC1CN1CCC(O)C1` (stereo not drawn), the inhibition worked out at 4.53% in assay [1], 4.9% in assay [2] and 1.78% in assay [3].
Take `CCCCCCNC(=O)C1Cc2c([nH]c3ccc(Br)cc23)C2(CCN(Cc3ccccc3)CC2)N1` (stereo not drawn): the inhibition in assay [1] came out at 45.6%; in assay [2], 15.5%; in assay [3] it was 30.9%.
`c1ccc(-c2cc(NCCNc3cc(-c4ccccc4)nc4ccccc34)c3ccccc3n2)cc1`: the inhibition in assay [1] was -1.99%; in assay [2], 6.2%; in assay [3], 15.2%.
In the case of `c1ccc(CCNCc2ccc(-c3ccc(CNCc4ccc5c(c4)OCO5)cc3)nc2)cc1`, the inhibition in assay [1] is 2.48%; in assay [2], -1.05%; in assay [3], 1.81%.
`Cc1cccc(/C=C/C(=O)NC2CCC(N3CCC(c4ccccc4C)CC3)CC2)c1` (stereo not drawn): the inhibition was -2.65% in assay [1], -2.79% in assay [2] and -0.99% in assay [3].
As for `CCOc1ccc(-c2nonc2NC(=O)c2ccc(OC)cc2)cc1OCC`, the inhibition in assay [1] is -1.17%; in assay [2], 4.75%; in assay [3], -0.16%.
On the same counts, the results for `COc1cc(-c2nc3c4ccccc4c4ccccc4c3[nH]2)cc(OC)c1OC` are 1.82%, 1.28% and 1.58%.
As to `O=C(NCC1CC1)C1CCN(C(c2ccccc2)c2ccc(Cl)c(Cl)c2)CC1` (stereo not drawn), the inhibition in assay [1] is -0.49%; in assay [2] it was 1.49%; in assay [3], 0.06%.
For `CCN(CC)CCNC(=O)c1ccc(NC(=O)c2oc3c(Cl)cccc3c2C)cc1`, the inhibition in assay [1] was 12.1%; in assay [2] it was 8.3%; in assay [3], 7.44%.
On to `O=C(Nc1ccc(F)cc1)c1cnc(N2CCN(c3ccncc3)CC2)c(Cl)c1`, for which the inhibition in assay [1] came out at 16%; in assay [2], 10.4%; in assay [3], 3.86%.
Taken in the same sequence, the figures for `Cc1ccc(O)cc1Nc1c(C(N)=O)cnc2ccc(-c3cncs3)cc12` were -2.06%, -0.39% and -1.28%.
On to `O=c1cc(NCCCNCc2cc(Br)ccc2F)[nH]c2ccccc12`, for which the inhibition is -1.01% in assay [1], -0.63% in assay [2] and -6.76% in assay [3].
As to `Cc1ccc(NC(=O)NC2CCN(c3ccnc4cc(Cl)ccc34)CC2)cc1`, the inhibition in assay [1] worked out at 9.02%; in assay [2] it was 7.47%; in assay [3] it was 8.65%.
Regarding `CC(CN1CCN(C)CC1)C(=O)Nc1cccc(-c2ccc(-c3nc4ccccc4[nH]3)cc2)c1` (stereo not drawn), the inhibition in assay [1] is 0.63%; in assay [2], 1.17%; in assay [3], -1.58%.
Taken in the same sequence, the figures for `N=C(N)Nc1nc(-c2cccc(NC(=O)NCC(c3ccccc3)c3ccccc3)c2)cs1` were 0.2%, 2.14% and 0.5%.
Consider `COCCN1CCC(N(CC2(O)CCN(c3ccc(C(F)(F)F)cc3)CC2)C(=O)Cn2c(SCc3cccc(F)c3F)cc(=O)c3ccccc32)CC1`, for which the inhibition is -0.38% in assay [1], 0.65% in assay [2] and 0.85% in assay [3].
In the case of `COc1ccc(OC)c(Cc2cnc3nc(N)[nH]c(=O)c3c2C)c1`, the values for the inhibition in assay [1], in assay [2] and in assay [3] were 3.38%, 4.59% and 5.15%, respectively.
On to `CNC(=N)c1ccc(NC(=O)c2ccc(C(=O)Nc3ccc(C(=N)NC)cc3)cc2)cc1`, for which the inhibition in assay [1] is 1.44%; in assay [2] it was 2.97%; in assay [3] it was 1.84%.
On to `c1ccc(CN2CCC(NCc3ccc(-c4ccc(CNC5CCCC5)cc4)cc3)CC2)cc1`, for which the figures for the inhibition in assay [1], in assay [2] and in assay [3] were 1.73%, 1.09% and 0.48%, respectively.
